PubChem BioAssay (NCATS)
Values joined by “and” are separate entries in the source; they are usually repeats but may differ in a detail not shown here. Equal values may be shown once. Records with an inconclusive call do not appear. Active and inactive are the calls of the source. Calls follow the shape of the dose curve; as a rule, active = well fitted curve in the direction sought with a large enough effect; inconclusive = small, poorly fitted or top-dose-only effect, or another doubt; inactive = no such curve, though single readings can be large; an effect the other way counts as inactive or inconclusive.

Experiments:
[1] = qHTS Assay for Identifying Gametocytocidal Compounds (AID 743244);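 also: % is scaled to controls: 0 for no effect and ±100 for the full control effect; actives lower the fluorescent signal which means gametocytes are killed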; conditions: P. falciparum 3D7 stage III-V gametocytes, alamarBlue, 72 h; max response: active compounds read low
Summary of the method: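 3D7 gametocytes, stages III–V, 20,000/well; cpd 72 h, 37 °C/5% CO2; + alamarBlue 24 h; fluor. Ex 525/Em 598.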

[2] = qHTS assay for measurement of the activity of small molecule inhibitors on Zika virus induced Caspase-3 activity in human iPSC derived neural progenitor cells (hNPCs) (AID 1224857); also: % of control where 0% means no effect; nearly all actives have a fitted effect of over 65% in size
Summary of the method: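 Cells were plated at 350 per well and grown 16 to 20 hours. Compound pretreatment lasted one hour, after which ZIKV (2 FFU/cell) was added for 6 hours. Percent inhibition was normalized between uninfected and infected controls.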

[3] = qHTS assay for measurement of the activity of small molecule inhibitors on Zika virus induced Caspase-3 activity in human astrocytoma cells (AID 1224859);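 also: plate controls were ZIKV-infected untreated cells for no effect and uninfected cells for full effect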
Summary of the method: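 Percent inhibition of virus-induced caspase-3/7 signal is calculated against uninfected and ZIKV-infected control cells. Cells are SNB-19, infected at 2 FFU/cell for 6 h after 1 h compound exposure.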

[4] = P-glycoprotein substrates identified in KB-8-5-11 adenocarcinoma cell line, qHTS therapeutic library screen (AID 1346987); also: nearly all actives have a fitted effect of over 65% in size
Summary of the method: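 Steps: plate 500 KB-8-5-11 cells/well in DMEM + 10% FCS (colchicine removed); pin compounds in dose-response; incubate 72 h, 37 degree C, 5% CO2; add CellTiter-Glo, 5 min; read luminescence.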

[5] = NS1 protein of Zika virus - qHTS assay to identify small molecule inhibitors in human HEK 293 cells (AID 1347053);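 also: series mostly up to about 46 µM; plate controls were infected untreated cells for no effect and uninfected cells for full effect; nearly all actives have a fitted effect of over 55% in size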
Summary of the method: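 HEK 293 cells pretreated with compound for 1 h, then infected with ZIKV MR766 (MOI 0.5) for 24 h at 37 C. NS1 detected by TR-FRET with two anti-NS1 antibodies; normalized to uninfected (0%) and infected (100%) wells.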

[6] = qHTS of pediatric cancer cell lines to identify multiple opportunities for drug repurposing: Primary screen for TC32 cells (AID 1347089); also: % is scaled to controls: 0 for no effect and ±100 for the full control effect; nearly all actives have a fitted effect of over 60% in size
Summary of the method: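 A viability screen of TC32 cells was run over 48 h, with primary MIPE doses spanning 0.78 nM–46 µM and NPC doses 0.59 nM–46 µM. ATP luminescence (CellTiter-Glo) served as the read-out.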

[7] = qHTS assay for cell viability of HEK293 cells (AID 743288); conditions: ATP luminescence (CellTiter-Glo), 18 h, active compounds read low; also: % is scaled to controls: 0 for no effect and ±100 for the full control effect; nearly all actives have a fitted effect of over 50% in size
Summary of the method: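 Luminescent ATP quantitation served as the viability read-out. Cells (parental HEK293, 2,000/well) received compounds after at least 5 h at 37 C and were exposed for 18 h before a 30 min room-temperature reagent step.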

[8] = qHTS assay for cell viability of the p53RE-bla HCT-116 cell line (AID 743292); also: % is scaled to controls: 0 for no effect and ±100 for the full control effect; nearly all actives have a fitted effect of over 55% in size
Summary of the method: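 HCT-116 p53RE-bla cells seeded 4,000/well; 5 h at 37 C; compound (DMSO) added; 16 h at 37 C; CellTiter-Glo added, 30 min RT; luminescence read.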

O=[N+]([O-])c1nccn1CO[C@@H](CO)[C@H](O)CO
inactive: max response [1] -9.19% | Potency [2] | outcome [3] | Potency [4] | Potency [5] | Potency [6]

C[C@H](CN1CCCC1)C(=O)c1ccc(C(F)(F)F)cc1
inactive: max response [1] 15.3% | Potency [2] | outcome [3] | Potency [4] | Potency [5] | Potency [6]

CCOC(=O)Cn1cccc1-c1nc(-c2ccc(OC)cc2)c(-c2ccc(OC)cc2)s1
inactive: max response [1] 9.5% | Potency [2] | outcome [3] | Potency [4] | Potency [5] | Potency [6]

CCO[C@H](Cc1ccc(OCCc2ccc(OS(C)(=O)=O)cc2)cc1)C(=O)O
inactive: max response [1] 6.84% | Potency [2] | outcome [3] | Potency [4] | Potency [5] | Potency [6]

C[C@]12CCC(=O)C=C1CC[C@@H]1[C@@H]2[C@@H](O)C[C@@]2(C)[C@H]1CC[C@]2(O)C(=O)COC(=O)CCC(=O)O
inactive: max response [1] -22.1% | Potency [2] | outcome [3] | Potency [4] | Potency [5] | Potency [6]

CCOC(=O)OCC/C(SC(=O)OCC)=C(\C)N(C=O)Cc1cnc(C)nc1N
inactive: max response [1] 11.2% | Potency [2] | outcome [3] | Potency [4] | Potency [5] | Potency [6]

CCN1CCN(C(=O)N[C@@H](C(=O)N[C@@H]2C(=O)N3[C@@H]2SC(C)(C)[C@H]3C(=O)O)c2ccccc2)C(=O)C1=O
inactive: max response [1] -7.03% | Potency [2] | outcome [3] | Potency [4] | Potency [5] | Potency [6]

O=C(OCC(COC(=O)c1cccnc1)(COC(=O)c1cccnc1)COC(=O)c1cccnc1)c1cccnc1
inactive: max response [1] 13.3% | Potency [2] | outcome [3] | Potency [4] | Potency [5] | Potency [6]

O=C(O)CNC(=O)CNC(=O)CNC(=O)CSC(=O)c1ccccc1
inactive: max response [1] 0.93% | Potency [2] | outcome [3] | Potency [4] | Potency [5] | Potency [6]

CC(=O)O[C@@H]1C(=O)O[C@@H]2[C@H]1OC(=O)[C@@H]2OC(C)=O
inactive: max response [1] 14.5% | Potency [2] | outcome [3] | Potency [4] | Potency [5] | Potency [6]

O=C(CCCCC(=O)Nc1c(I)cc(I)c(C(=O)O)c1I)Nc1c(I)cc(I)c(C(=O)O)c1I
inactive: max response [1] 35.4% | Potency [2] | outcome [3] | Potency [4] | Potency [5] | Potency [6]

Cc1nc([N+](=O)[O-])cn1-c1ccc([N+](=O)[O-])cc1
inactive: max response [1] 9.29% | Potency [2] | outcome [3] | Potency [4] | Potency [5] | Potency [6]

NCC(=O)O
inactive: max response [1] -6.74% | Potency [2] | outcome [3] | Potency [4] | Potency [5] | Potency [6]

CC(=O)CC/C=C(\C)CC/C=C(\C)CC/C=C(\C)CCC=C(C)C
inactive: max response [1] -1.07% | Potency [2] | outcome [3] | Potency [4] | Potency [5] | Potency [6]

OCCCc1ccccc1
inactive: max response [1] -2.92% | Potency [2] | outcome [3] | Potency [4] | Potency [5] | Potency [6]

CC1CC(=O)NN=C1c1ccc(NCC(C)(C)NCC(O)COc2cc(Cl)ccc2C#N)cc1 (centres undefined)
inactive: max response [1] 11.8% | Potency [2] | outcome [3] | Potency [4] | Potency [5] | Potency [6]

O=S(=O)(O)c1ccc2nc(-c3ccccc3)[nH]c2c1
inactive: max response [1] 9.66% | Potency [2] | outcome [3] | Potency [4] | Potency [5] | Potency [6]

CC(=O)[C@H]1CC[C@H]2[C@@H]3C=CC4=CC(=O)CC[C@@]4(C)[C@@H]3CC[C@]12C
inactive: max response [1] -3.42% | Potency [2] | outcome [3] | Potency [4] | Potency [5] | Potency [6]

CCOC(=O)NNc1ccc(N(CC)CC(C)O)nn1 (centres undefined)
inactive: max response [1] 0.172% | Potency [2] | outcome [3] | Potency [4] | Potency [5] | Potency [6]

CC(C)(C)C(O)/C=C/c1ccc2c(c1)OCO2 (centres undefined)
inactive: max response [1] -15.2% | Potency [2] | outcome [3] | Potency [4] | Potency [5] | Potency [6]

CCOC(=O)c1ccc(OCCN2C[C@H](O)[C@@H](O)[C@H](O)[C@H]2CO)cc1
inactive: max response [1] -1.08% | Potency [2] | outcome [3] | Potency [4] | Potency [5] | Potency [6]

CC(=O)OCC(=O)[C@@]1(O)[C@H](OC(C)=O)C[C@H]2[C@@H]3CCC4=CC(=O)C=C[C@]4(C)[C@@]3(F)[C@@H](O)C[C@@]21C
inactive: max response [1] -5.18% | Potency [2] | outcome [3] | Potency [4] | Potency [5] | Potency [6]

Nc1c[n+](N2CCOCC2)no1
inactive: max response [1] 2.15% | Potency [2] | outcome [3] | Potency [4] | Potency [5] | Potency [6]

CC(=O)OCC(=O)[C@@]1(O)CCC2C3CCC4=CC(=O)CC[C@]4(C)C3[C@@H](O)C[C@@]21C (some centres undefined)
inactive: max response [1] -8.54% | Potency [2] | outcome [3] | Potency [4] | Potency [5] | Potency [6]

CN1CCC(=C2c3ccccc3CCc3cccnc32)CC1
inactive: max response [1] 7.49% | Potency [2] | outcome [3] | Potency [4] | Potency [5] | Potency [6]

O=C(CO)[C@@H](O)[C@H](O)[C@@H](O)CO
inactive: max response [1] -0.255% | Potency [2] | outcome [3] | Potency [4] | Potency [5] | Potency [6]

COc1cc(C=O)ccc1O
inactive: max response [1] 16.9% | max response [7] -1.87% and -5.65% | Potency [8] | Potency [2] | outcome [3] | Potency [4] | Potency [5] | Potency [6]
